Among the data in PubChem BioAssay (NCI) are growth values, retold here.

Several values for one entry are separate records, joined by “and”; a condition that tells them apart may be missing. Equal entries are not always repeated. Compounds without any hit were thinned out: in the full panel of roughly 83,000, 20% have a hit.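 Percent growth is the endpoint: 0 to 100 indicates growth inhibition (40 means 60% inhibition), 0 means no net growth, and negative values indicate cell death.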 Values without a mark were called inactive. Activity calls are given as the source filed them. Rule for the calls: active = growth percent below 10; inactive = the rest.

For the experiment, the system named is MDA-MB-468 breast. In words: NCI-60 one-dose screen, 48 h (100 = growth as untreated, 0 = no growth, -100 = all killed). Particulars: 10 µM unless noted.
Consider `O=C(O)c1cc([N+](=O)[O-])ccc1Br`, for which the growth was 96.5%.
For `CNC(=O)c1cc(-c2ccc(NC(=S)Nc3cccc(C(F)(F)F)c3)cc2)nc2cccnc12`, the growth was 47.9%.
As for `O=C(/C=C/c1ccccc1)c1ccccc1O`, the figure is 64.4%.
On to `COc1cc(/C=C2\SC(N3CCCCC3)=NC2=O)ccc1OCCCCCCOc1ccc(/C=C2\SC(N3CCCCC3)=NC2=O)cc1OC`, for which the growth is 7.38% (active).
`CCc1c(C(=O)NCc2c(O)ccc3cccc(O)c23)[nH]c(C)c1C(C)=O`: the growth is 18.5%.
As for `COc1cccc(-c2nc3sccn3c2-c2ccnc(NCCCNS(=O)(=O)c3c(Cl)cccc3Cl)c2)c1`, the figure is 49.3%; as for `Cc1ccc2[nH]c(=O)cc(-n3nncc3COc3ccc(C=O)cc3)c2c1`, 114%; as for `O=C(O)c1cc(=O)[nH]c(=O)[nH]1`, 97.9% and 80.6%.
As to `O=C(/C=C/c1ccc(F)cc1)c1ccc(Nc2nc(NCCO)nc(Nc3ccc(Cl)cc3)n2)cc1`, the growth was 57.8%.
As for `O=C(Nc1ccc(Oc2cccc(Cl)c2)c(Cl)c1)c1cccnn1`, the growth was 63.3%.
Then `COc1c(O[C@@H]2OC(CO)[C@H](O)[C@H](O)C2O)cc2oc3cc(O)c(CC=C(C)C)c(O)c3c(=O)c2c1CC=C(C)C` (stereo partly specified), with 99.8%.
`Cc1ccc(C(=O)Nc2cccc(C#Cc3cccc4[nH]nc(N)c34)c2)cc1C(F)(F)F`: the growth is 95.6%.
For `O=C(Nc1ccc(Cl)c([N+](=O)[O-])c1)Nc1nc2ccccc2s1`, the growth is 40.6%.
Turning to `CC(=O)CC[C@H]1C(=O)N[C@@H](C(C)C)C(=O)N[C@@H](Cc2cc(O)cc(F)c2)C(=O)N2CCC[C@H](N2)C(=O)O[C@H](/C(C)=C/C=C/C(=O)OC(C)(C)C)C/C=C/C=C/[C@H](O)[C@H](C)[C@H]1O`, the growth was 15.1%.
As for `COC(=O)c1cc(-c2ccc(S(C)(=O)=O)cc2)[nH]c1N/N=C/c1c(Cl)cccc1Cl`, the growth was 15.7%.
As for `Nc1ccc(Sc2ccc([N+](=O)[O-])c3nonc23)cc1`, the figure is 67.3%; as for `CCCCCCC(C)(O)c1ccccc1` (stereo unspecified), 117%; as for `CCC1(C)OC(=O)NC1=O` (stereo unspecified), 107%.
On to `Clc1cccc(Cl)c1CSc1nc2ccccc2n2cccc12`, for which the growth is 18.9%.
In the case of `CCCCCCCCCCCCC1C/C=C\CCCC(=O)O1` (stereo unspecified), the growth is 127%.
Consider `Cc1oc(-c2ccc(Cl)cc2)nc1/C=C/C(=O)c1ccccc1`, for which the growth is 95%.
Turning to `Cc1cc(C)n(-c2nnc3n2N=C(c2ccc(-c4ccccc4)cc2)CS3)n1`, the growth was -5.89% (active).
Then `CS(=O)(=O)c1ccc(Cl)c([N+](=O)[O-])c1`, with 103%; and `C=C(C)[C@@H]1CC[C@]2(C(=O)N3CCNCC3)CC[C@]3(C)[C@H](CC[C@@H]4[C@@]5(C)C/C(=C/c6ccncc6)C(=O)C(C)(C)[C@@H]5CC[C@]43C)[C@@H]12`, with 95%; and `C=CCN1C(=O)c2ccccc2C1=O`, with 107%.
Then `CCOC(=O)c1cnc2c(C)cc(C)cc2c1NCCCN(C)C`, with 16.5%.
